Assay [1] addresses Nuclear receptor coactivator 3 (Homo sapiens) (UniProt Q9Y6Q9). The experiment in a line: SRC3 coactivator transcriptional activity inhibitors, confirmation, cell-based, luminescence, quadruplicate (AID 588792;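 active = mean inhibition over 43.08%, the solvent-only control mean plus 3 SD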;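 note: 0% = DMSO treated cells and 100% = gossypol at 36 µM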). The note with it: HEK293 GAL4-SRC3 luciferase reporter, at 3.6 µM, hits give high values.
Assay [2] relates to transactivating tegument protein VP16 (Human herpesvirus 1), Gal4-VP16 luciferase reporter. Kind of assay: VP16 transactivation inhibitors, counter-screen for SRC3 inhibitor project, cell-based, luminescence, high throughput (AID 588794; in the data active = inhibition above about 30%). The note with it: mammalian cells, VP16-driven luciferase reporter luminescence; at 3.6 µM; hits give high values. (The purpose of a counterscreen is to sort out artefacts and off-target activity.)

Assay [3] concerns the target Nuclear receptor coactivator 1 (Homo sapiens) (UniProt Q15788). The experiment in a line: SRC1 coactivator transcriptional activity inhibitors, confirmation, cell-based, luminescence, quadruplicate (AID 588820;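 active = mean inhibition above 46.68%, the untreated control wells mean plus 3 SD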;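 note: 0% = DMSO wells and 100% = gossypol 36 µM treated wells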). The note with it: HEK293 GAL4-SRC1 luciferase reporter, at 3.6 µM, hits give high values. A general note: In a reporter assay the amount or activity of a reporter protein is the signal.

Assay [4] in a line: VP16 transactivation inhibitors, counter-screen for SRC1 inhibitor project, cell-based, luminescence, high throughput (AID 588824; in the data active = inhibition above about 25%). The note with it: cell-based VP16 transactivation luciferase luminescence; at 3.6 µM; hits give high values.
Assay [5] is described as follows: StAR promoter reporter inhibitors, counter-screen for LRH-1 inverse agonist project, cell-based, luminescence, high throughput (AID 651611; in the data active = inhibition above about 28%). Particulars: StAR promoter luciferase reporter counterscreen, at 3.6 µM, hits give high values.
In assay [6] the target is Nuclear receptor subfamily 5 group A member 2 (Homo sapiens) (UniProt O00482). The experiment in a line: LRH-1 (NR5A2) inverse agonists, retest, confirmation, cell-based, luminescence (AID 651613; in the data active = inhibition above about 42%;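 note: HEK293T cells co-transfected with LRH-1 and StAR promoter luciferase reporter; 0% = vehicle wells and 100% = parental cells lacking receptor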). The note with it: cell-based LRH-1 luciferase reporter, inverse agonism; at 3.6 µM; hits give high values.
Nuclear receptor subfamily 5 group A member 2 (Homo sapiens), sequence (O00482 whole entry, looked up): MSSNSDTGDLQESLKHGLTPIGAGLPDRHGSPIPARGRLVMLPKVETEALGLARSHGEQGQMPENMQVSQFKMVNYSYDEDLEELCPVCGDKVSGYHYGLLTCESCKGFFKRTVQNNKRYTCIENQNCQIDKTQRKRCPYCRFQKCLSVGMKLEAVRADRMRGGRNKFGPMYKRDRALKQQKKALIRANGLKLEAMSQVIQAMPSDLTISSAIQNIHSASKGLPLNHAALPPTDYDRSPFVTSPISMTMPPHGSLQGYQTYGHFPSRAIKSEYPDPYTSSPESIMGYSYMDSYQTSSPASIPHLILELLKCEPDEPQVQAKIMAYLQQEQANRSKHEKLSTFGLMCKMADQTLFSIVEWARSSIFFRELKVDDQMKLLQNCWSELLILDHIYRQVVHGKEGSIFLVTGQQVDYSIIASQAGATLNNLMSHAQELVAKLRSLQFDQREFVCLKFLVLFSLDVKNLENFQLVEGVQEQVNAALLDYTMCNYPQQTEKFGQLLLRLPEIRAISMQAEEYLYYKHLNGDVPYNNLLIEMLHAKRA
The target in assay [7] is Steroidogenic factor 1 (Homo sapiens) (UniProt Q13285). Kind of assay: SF1 (NR5A1) inverse agonists, counter-screen for LRH-1 inverse agonist project, cell-based, luminescence, high throughput (AID 651614).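 Note: cells cotransfected with StAR promoter reporter and SF1 expression vector; 0% = vehicle on cells with receptor and 100% = vehicle on cells lacking receptor.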 Particulars: cell-based SF1 luciferase reporter, at 3.6 µM, hits give high values.
Steroidogenic factor 1 (Homo sapiens), sequence (Q13285 whole entry, looked up, the tested form may be a part): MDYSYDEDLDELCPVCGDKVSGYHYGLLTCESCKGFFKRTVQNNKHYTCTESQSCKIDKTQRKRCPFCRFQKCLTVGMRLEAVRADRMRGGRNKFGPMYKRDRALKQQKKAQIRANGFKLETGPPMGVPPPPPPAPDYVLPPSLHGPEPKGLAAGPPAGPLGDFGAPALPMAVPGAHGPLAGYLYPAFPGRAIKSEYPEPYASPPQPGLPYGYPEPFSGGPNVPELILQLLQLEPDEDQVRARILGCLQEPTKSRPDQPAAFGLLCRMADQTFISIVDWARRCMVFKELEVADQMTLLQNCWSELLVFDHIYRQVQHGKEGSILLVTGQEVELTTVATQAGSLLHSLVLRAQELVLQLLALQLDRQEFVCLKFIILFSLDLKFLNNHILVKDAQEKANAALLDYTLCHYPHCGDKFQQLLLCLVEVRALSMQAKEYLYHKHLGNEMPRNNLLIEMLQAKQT
The nature of assay [8]: VP16 transactivation reporter inhibitors, counter-screen for LRH-1 inverse agonist project, cell-based, luminescence, high throughput (AID 651615; in the data active = inhibition above about 33%). The note with it: Gal4-VP16 luciferase reporter cells, at 3.6 µM, hits give high values.

A number with no mark means an inactive call. The source made the active and inactive calls. Cut-off read from the data, not from the text of the source, unless noted: active = inhibition above about 44%; inactive = the rest.

Nuclear receptor coactivator 1 (Homo sapiens), sequence (Q15788 whole entry, looked up, the tested form may be a part): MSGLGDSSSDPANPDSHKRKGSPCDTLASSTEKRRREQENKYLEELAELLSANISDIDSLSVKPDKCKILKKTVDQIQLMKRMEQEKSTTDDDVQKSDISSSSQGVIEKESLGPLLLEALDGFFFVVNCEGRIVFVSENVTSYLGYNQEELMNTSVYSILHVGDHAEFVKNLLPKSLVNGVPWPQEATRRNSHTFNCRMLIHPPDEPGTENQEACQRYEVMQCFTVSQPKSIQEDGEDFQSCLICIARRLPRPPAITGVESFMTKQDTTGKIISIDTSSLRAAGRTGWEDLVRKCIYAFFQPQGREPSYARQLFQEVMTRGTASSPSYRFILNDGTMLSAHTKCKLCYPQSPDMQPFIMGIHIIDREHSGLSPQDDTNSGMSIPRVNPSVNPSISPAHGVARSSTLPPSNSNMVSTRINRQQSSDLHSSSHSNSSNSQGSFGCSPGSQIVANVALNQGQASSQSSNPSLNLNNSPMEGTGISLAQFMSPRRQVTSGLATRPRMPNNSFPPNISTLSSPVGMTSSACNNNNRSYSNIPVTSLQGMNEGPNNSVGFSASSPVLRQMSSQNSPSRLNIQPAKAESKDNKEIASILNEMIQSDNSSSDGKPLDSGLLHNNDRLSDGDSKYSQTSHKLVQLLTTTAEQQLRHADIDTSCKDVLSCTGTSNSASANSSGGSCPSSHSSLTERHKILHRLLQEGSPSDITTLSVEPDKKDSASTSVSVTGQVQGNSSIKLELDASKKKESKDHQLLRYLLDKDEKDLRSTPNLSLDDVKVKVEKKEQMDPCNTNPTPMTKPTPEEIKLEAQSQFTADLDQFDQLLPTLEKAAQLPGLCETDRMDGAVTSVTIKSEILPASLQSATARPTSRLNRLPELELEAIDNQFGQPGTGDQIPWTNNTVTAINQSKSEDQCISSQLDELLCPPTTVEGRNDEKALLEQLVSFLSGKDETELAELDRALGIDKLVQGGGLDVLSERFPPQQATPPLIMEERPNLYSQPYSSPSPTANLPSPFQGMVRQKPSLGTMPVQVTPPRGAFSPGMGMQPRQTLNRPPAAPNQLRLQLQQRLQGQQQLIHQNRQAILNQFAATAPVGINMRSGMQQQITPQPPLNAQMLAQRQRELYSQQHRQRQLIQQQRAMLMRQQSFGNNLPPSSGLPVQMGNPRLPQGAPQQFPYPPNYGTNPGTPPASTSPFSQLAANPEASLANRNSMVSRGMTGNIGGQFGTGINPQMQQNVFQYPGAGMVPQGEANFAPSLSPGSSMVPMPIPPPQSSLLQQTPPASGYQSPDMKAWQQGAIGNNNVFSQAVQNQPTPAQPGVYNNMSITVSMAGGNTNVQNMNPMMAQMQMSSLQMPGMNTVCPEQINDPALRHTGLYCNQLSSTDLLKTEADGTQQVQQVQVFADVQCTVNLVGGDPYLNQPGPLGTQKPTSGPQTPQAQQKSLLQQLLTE
Nuclear receptor coactivator 3 (Homo sapiens), sequence (Q9Y6Q9 whole entry, looked up, the tested form may be a part): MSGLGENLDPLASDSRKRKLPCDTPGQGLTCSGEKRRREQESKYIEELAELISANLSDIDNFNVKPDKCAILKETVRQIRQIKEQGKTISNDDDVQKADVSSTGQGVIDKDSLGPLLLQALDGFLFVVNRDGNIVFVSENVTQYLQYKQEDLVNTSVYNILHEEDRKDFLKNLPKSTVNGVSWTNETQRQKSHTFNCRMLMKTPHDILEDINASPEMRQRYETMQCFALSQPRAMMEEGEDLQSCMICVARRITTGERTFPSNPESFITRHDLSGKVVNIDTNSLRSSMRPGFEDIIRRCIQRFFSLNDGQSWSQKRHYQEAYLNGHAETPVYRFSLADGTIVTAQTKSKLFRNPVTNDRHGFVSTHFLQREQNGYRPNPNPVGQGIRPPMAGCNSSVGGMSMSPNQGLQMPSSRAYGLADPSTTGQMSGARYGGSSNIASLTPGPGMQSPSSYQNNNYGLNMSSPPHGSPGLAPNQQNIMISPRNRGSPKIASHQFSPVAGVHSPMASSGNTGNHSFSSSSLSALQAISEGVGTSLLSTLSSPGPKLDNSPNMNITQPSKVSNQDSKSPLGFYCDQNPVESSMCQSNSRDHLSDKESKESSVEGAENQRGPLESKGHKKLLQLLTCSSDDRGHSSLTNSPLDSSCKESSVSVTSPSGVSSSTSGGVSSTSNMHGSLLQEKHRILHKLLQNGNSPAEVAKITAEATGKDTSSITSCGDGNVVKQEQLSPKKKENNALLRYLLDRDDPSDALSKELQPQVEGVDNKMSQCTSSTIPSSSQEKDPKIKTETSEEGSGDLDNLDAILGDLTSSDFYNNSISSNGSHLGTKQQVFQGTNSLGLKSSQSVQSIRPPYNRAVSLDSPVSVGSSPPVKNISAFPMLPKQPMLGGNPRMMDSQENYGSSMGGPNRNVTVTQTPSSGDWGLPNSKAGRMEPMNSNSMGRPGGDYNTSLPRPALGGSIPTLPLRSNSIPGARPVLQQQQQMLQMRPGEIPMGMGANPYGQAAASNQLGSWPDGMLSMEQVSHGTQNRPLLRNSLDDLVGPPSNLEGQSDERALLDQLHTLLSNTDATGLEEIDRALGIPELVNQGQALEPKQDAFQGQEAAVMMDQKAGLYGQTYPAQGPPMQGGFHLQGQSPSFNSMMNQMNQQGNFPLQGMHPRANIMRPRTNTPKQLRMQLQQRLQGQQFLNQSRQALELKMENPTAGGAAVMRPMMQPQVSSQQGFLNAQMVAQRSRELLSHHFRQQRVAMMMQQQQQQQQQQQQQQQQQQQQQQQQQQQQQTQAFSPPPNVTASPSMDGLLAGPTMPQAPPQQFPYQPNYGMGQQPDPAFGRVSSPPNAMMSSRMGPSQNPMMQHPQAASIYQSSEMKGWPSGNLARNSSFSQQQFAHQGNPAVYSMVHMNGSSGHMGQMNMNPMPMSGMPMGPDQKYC

Take `CCCCCCCCCCn1c2c(c(=N)c3c1CCC3)CCC2`: the inhibition (usually the change of the read-out against control, counted positive when it falls) is 85.2% (active) in assay [1]; 89.5% (active) in assay [2]; 57.1% (active) in assay [3]; 89.7% (active) in assay [4]; 82.1% (active) in assay [5]; 108% (active) in assay [6]. The inhibition is 94.5% (active) in assay [7] and 95.2% (active) in assay [8].
As to `CN(C)c1ccc(/C=C/c2ccc3ccccc3n2)cc1`, the inhibition was 33.3% in assay [1]; 29% in assay [2]; 0.35% in assay [3]; 14.3% in assay [4]; 55.6% (active) in assay [5]; 59.3% (active) in assay [6]. For the same compound, the results for the inhibition in assay [7] and in assay [8] were 72.4% (active) and 29.4%, respectively.
In the case of `COc1ccc(C)cc1NC(=O)c1nnn(Cc2cccc(C(F)(F)F)c2)c1N`, the inhibition is 10.7% in assay [1]; 41.8% (active) in assay [2]; 27.5% in assay [3]; 53.3% (active) in assay [4]; 39.6% (active) in assay [5]; 56.2% (active) in assay [6]. Further, the figures for the inhibition in assay [7] and in assay [8] were 57.3% (active) and 60.3% (active), respectively.
With `Nc1ncnc2c(C3OC(CO)C(O)C3O)c[nH]c12` (centres undefined), the inhibition in assay [1] is 97.4% (active); in assay [2] it was 96.5% (active); in assay [3], 95.7% (active); in assay [4], 96% (active); in assay [5] it was 95.6% (active); in assay [6], 111% (active). Besides, the inhibition in assay [7] was 98.2% (active); in assay [8] it was 97.7% (active).
In the case of `CC(NC(=O)Nc1nnc(C(F)(F)F)s1)(C(F)(F)F)C(F)(F)F`, the inhibition in assay [1] was 52.9% (active); in assay [2], 72% (active); in assay [3], 37.6%; in assay [4] it was 79.1% (active); in assay [5], 74.9% (active); in assay [6], 99.7% (active). Besides, the inhibition in assay [7] is 89.4% (active); in assay [8], 93% (active).
Consider `CN(C)c1ccc(C=c2c3ccccc3n3c2cc(-c2ccccc2)[n+]3C)cc1`, for which the inhibition in assay [1] was 65.7% (active); in assay [2], 84.2% (active); in assay [3], 56.7% (active); in assay [4], 88.2% (active); in assay [5], 74% (active); in assay [6], 109% (active). Also, the inhibition was 94.8% (active) in assay [7] and 93.5% (active) in assay [8].
For `Cn1c(=O)c2cc(NC(=O)CCc3ccc(O)cc3)ccc2n1Cc1cccc(C(F)(F)F)c1`, the inhibition was 34.4% in assay [1]; 64.2% (active) in assay [2]; 38.7% in assay [3]; 66% (active) in assay [4]; 63.3% (active) in assay [5]; 80% (active) in assay [6]. The inhibition in assay [7] is 80.1% (active); in assay [8], 76.9% (active).
For `COc1ccc(C(=O)Nc2nc3ccccc3s2)c(OC)c1`, the inhibition in assay [1] is 92.8% (active); in assay [2] it was 91.5% (active); in assay [3], 84.7% (active); in assay [4], 87.5% (active); in assay [5], 93.4% (active); in assay [6], 93.9% (active). Also, the inhibition in assay [7] was 92.3% (active); in assay [8] it was 90.2% (active).
In the case of `CCCCCCCn1c2c(c(=N)c3ccccc31)CCC2`, the inhibition was 71.2% (active) in assay [1]; 79.5% (active) in assay [2]; 61.5% (active) in assay [3]; 79.1% (active) in assay [4]; 70.8% (active) in assay [5]; 111% (active) in assay [6]. Also, the inhibition in assay [7] was 91.2% (active); in assay [8], 94.7% (active).
On to `CC(C)CC(=NNC(=O)c1ccncc1)c1cc(Cl)ccc1O`, for which the inhibition in assay [1] was 80.1% (active); in assay [2], 72.5% (active); in assay [3], 65.2% (active); in assay [4], 78.7% (active); in assay [5], 88.6% (active); in assay [6], 101% (active). Moreover, the inhibition in assay [7] was 92.5% (active); in assay [8], 85.7% (active).
`CC(C)(C)c1ccc(-c2cn(-c3ccc(Br)cc3)c3[n+]2CCCS3)cc1`: the inhibition is 51.1% (active) in assay [1]; 59.4% (active) in assay [2]; 52.1% (active) in assay [3]; 61% (active) in assay [4]; 47.8% (active) in assay [5]; 107% (active) in assay [6]. Also, the inhibition was 80.7% (active) in assay [7] and 89.2% (active) in assay [8].
Take `CC(=NNC(=S)N1CCN(C2CCCCCC2)CC1)c1ccccn1`: the inhibition in assay [1] was 50% (active); in assay [2], 83.7% (active); in assay [3], 66.2% (active); in assay [4] it was 71% (active); in assay [5] it was 81.8% (active); in assay [6], 98.5% (active). Moreover, the inhibition is 85.4% (active) in assay [7] and 65.2% (active) in assay [8].
Consider `Cc1cc2c(=Cc3ccc(N(C)C)cc3)c3ccccc3n2[n+]1C`, for which the inhibition in assay [1] is 44.8% (active); in assay [2] it was 74.8% (active); in assay [3] it was 23.9%; in assay [4], 74.5% (active); in assay [5], 76.2% (active); in assay [6], 108% (active). Further, the inhibition is 89.4% (active) in assay [7] and 93.4% (active) in assay [8].
`CCC(=O)Nc1cccc(C(=O)/C=C/c2cc(Br)ccc2OC)c1`: the inhibition in assay [1] was 70.8% (active); in assay [2] it was 62.1% (active); in assay [3], 60.6% (active); in assay [4] it was 59.4% (active); in assay [5] it was 81.2% (active); in assay [6] it was 105% (active). Further, the inhibition is 94.1% (active) in assay [7] and 82.9% (active) in assay [8].
In the case of `O=C1C(=O)c2cccnc2-c2ncccc21`, the inhibition was 99.2% (active) in assay [1]; 97.1% (active) in assay [2]; 97.1% (active) in assay [3]; 96.7% (active) in assay [4]; 99.4% (active) in assay [5]; 110% (active) in assay [6]. In addition, the inhibition is 99.5% (active) in assay [7] and 99.6% (active) in assay [8].
On to `Cc1nc2ccc(NC(=O)c3cccs3)cc2c(=O)n1Cc1ccc(Cl)cc1`, for which the inhibition in assay [1] is 4.95%; in assay [2], 15.8%; in assay [3] it was -3.3%; in assay [4], 23.8%; in assay [5], 27.4%; in assay [6] it was 52.7% (active). Further, the inhibition in assay [7] was 55% (active); in assay [8], 40.8% (active).
For the compound `Cc1ccc(S(=O)(=O)N(C)C)cc1NC(=O)c1cncc(Br)c1`, the inhibition in assay [1] is 22.1%; in assay [2] it was 5.79%; in assay [3], 8.59%; in assay [4] it was 0.1%; in assay [5], 44.1% (active); in assay [6] it was 43% (active). The inhibition in assay [7] is 47.6% (active); in assay [8], 19.7%.
`Nc1nc2c(nnn2C2CC(O)C(CO)O2)c(=O)[nH]1` (centres undefined): the inhibition in assay [1] was 78.7% (active); in assay [2], 13.7%; in assay [3], 13.6%; in assay [4] it was 3.11%; in assay [5], 51.8% (active); in assay [6], 53.9% (active). Moreover, the results for the inhibition in assay [7] and in assay [8] were 44.1% (active) and 9.15%, respectively.

These data come from PubChem BioAssay.
